# From PubChem BioAssay
# Test: COS7 lysate on small-molecule microarray, probe aHis, 635 nm (AID 1123);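 further: z-score combines 667nm fluorescence intensity with signal-to-noise per printed compound spot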
# Settings: COS7 cell lysate, fluorescence, higher = more signal
row,Structure (SMILES),composite z-score
1,C[C@@H]1NC(=O)[C@@H](Cc2ccccc2)NC(=O)[C@@]23C(=O)N[C@@H](Cc4ccccc4)C2[C@H](C)[C@@]2(C)O[C@H]2C3/C=C/C/C=C\CNC1=O (stereo not given in full),1.05
2,COc1cccc(C)c1NC(=O)O[C@H]1[C@H](OC(=O)Nc2ccc3c(c2)OCO3)[C@@H](OC(=O)Nc2ccc3c(c2)OCO3)[C@@H](OC)O[C@@H]1CO,2.53
3,C=C(COC)/C(=C/C[C@H](OC(=O)c1ccncc1)c1ccc(CO)o1)c1cnc2ccccc2c1,1.04
4,CC(C)=C1C(=O)C(c2ccccc2)=C2CN3C(=O)N(CCc4ccccc4)C(=O)[C@]3(Cc3ccc(C(F)(F)F)cc3)[C@H]21,1.95
5,CCCCNC(=O)c1ccc(C#CC(C)(C)C)c(OC(C)=O)c1,-0.0302
6,C=CCC(OC(C)=O)[C@@H]1[C@@H](N(Cc2cccc3ccccc23)C(=O)Cc2ccc(OC)cc2)c2cc(OCCCO)ccc2N1C(=O)c1ccc(-c2ccccc2)cc1 (stereo not given in full),0.917
7,COc1cc(NN2C(C(O)c3ccc(N(C)C)cc3)C=CC3C(=O)N(c4ccccc4)C(=O)C32)cc(OC)c1OC (stereo not given),0.68
8,CCCC[C@@H](O)C1=C(COC)C[C@H]2C(=O)N(C)C(=O)[C@H]2[C@H]1CO,-0.419
9,CC1CC/C=C\[C@H]2OC34C=CCN(c5ccc6ccccc6c5)C(=O)[C@H]3N(CCCO)C(=O)[C@@H]4C2C(=O)O1 (stereo not given in full),-0.515
10,CC(C)C(CO)N1C(=O)[C@@H]2[C@H]3C(=O)OCC=C[C@H]3OC23C=CCN(c2ccc(Cl)cc2)C(=O)[C@@H]13 (stereo not given in full),-0.372
11,CCCN1C(=O)[C@@]2(Cc3ccccc31)N=C(c1ccc(OCCCO)cc1)O[C@H]2c1ccccc1,1.88
12,O=C(O)[C@@H]1[C@@H]2C(=O)N(c3ccccc3)C(=O)[C@@H]2C[C@@H]1Sc1ccccc1,0.796
13,COCCOC(=O)N1C(=O)[C@@]2(c3cc(C#CCNC(N)=O)ccc31)[C@H](C(N)=O)[C@H]1C(=O)O[C@H](c3ccccc3)[C@H](c3ccccc3)N1[C@@H]2c1ccccc1OCCO,1.4
14,COC(=O)[C@@]1(Cc2ccc(OC)cc2)[C@H]2c3cc(C(=O)N4CCCC4)n(CCO)c3C[C@H]2CN1C(=O)c1ccccc1,2.46
15,C[N+](C)(C)CCCCCCNC(=O)[C@@H]1C[C@@H]2C(=O)N3CCC[C@H]3C(=O)N2[C@@H]1c1ccc(O)cc1,1.47
16,O=C1O[C@@H](c2ccccc2)[C@@H](c2ccccc2)N2[C@@H](c3ccc(O)cc3)[C@]3(C(=O)Nc4ccc(C#CCCO)cc43)[C@@H](C(=O)N3CCN(c4ncccn4)CC3)[C@H]12,0.457
17,CC(C)c1ccc(NN2C(C(O)c3ccc(F)cc3)C=CC3C(=O)N(c4ccccc4)C(=O)C32)cc1 (stereo not given),2.79
18,C[N+](C)(C)CCCC[C@@H]1NC(=O)[C@@H]2C[C@H](C(=O)NCCCCCCN)[C@H](c3cccc(OCCO)c3)N2C1=O,1.54

row,Structure (SMILES),composite z-score
1,Cc1ccc(S[C@]2(C(=O)NCC(F)(F)F)CC(=O)N(Cc3cc(C(F)(F)F)cc(C(F)(F)F)c3)[C@@H]2c2ccc(CO)cc2I)cc1,0.869
2,C=C[C@H]1C(C(=O)OCC)=CC[C@@H](c2ccccc2)N1S(=O)(=O)c1ccc(C)cc1,1.67
3,CCCCN1CC=CC23O[C@@H]4/C=C\CCCOC(=O)C4[C@H]2C(=O)N(CCO)[C@@H]3C1=O (stereo not given in full),1.1
4,CCCCN1CC=CC23O[C@@H]4/C=C\CCC(C)OC(=O)C4[C@H]2C(=O)N(CCCO)[C@@H]3C1=O (stereo not given in full),-0.0462
5,O=C(NCc1ccc(F)cc1)[C@H]1C[C@H]2C(=O)NCC(=O)N2[C@H]1c1ccc(O)cc1,1.43
6,CCOC(=O)C[C@H]1[C@H](OC(=O)Cc2ccc3c(c2)OCO3)[C@@H](NC(=O)c2ccc3ccccc3n2)c2cc(OCCCO)ccc2N1C(=O)c1ccccc1,0.109
7,COc1cc2c(cc1O)C(C1CC1)N(C)CC2 (stereo not given),-0.374
8,COC(=O)C1=CC(CCCO)=CC(c2cccs2)N(Cc2cccc(OC(F)(F)F)c2)C=C1C(=O)OC (stereo not given),1.93
9,COCCCNC(=O)[C@@]1(Sc2ccc(C)cc2)CC(=O)N(C2Cc3ccccc3C2)[C@@H]1c1ccc(CO)cc1,0.537
10,CN(C)c1ccc(C(O)C2C=CC3C(=O)NC(=O)C3N2Nc2ccccn2)cc1 (stereo not given),0.718
11,COc1ccccc1CN1C(=O)c2ccccc2[C@](Cc2ccccc2I)(C(=O)O)[C@@H]1c1ccc(CO)cc1,2
12,CC(C)N1CC=CC23O[C@@H]4C=CCCOC(=O)C4[C@H]2C(=O)N(CCCO)[C@@H]3C1=O (stereo not given in full),-0.192
13,COc1ccc(C(=O)Nc2ccc(CN3C(=O)[C@]4(O[C@H](CC(=O)N5Cc6ccccc6C[C@H]5CO)[C@@H]([Si](C)(C)c5ccc(OC)cc5)[C@@H]4C)c4ccccc43)cc2)cc1,1.1
14,Cn1cccc1C(O)C1C=CC2C(=O)N(c3ccccc3)C(=O)C2N1Nc1ccccc1 (stereo not given),2.37
15,CCOC(=O)C[C@H]1[C@H](OC(=O)c2cc3ccccc3oc2=O)[C@@H](NC(=O)CC(C)C)c2cc(OCCCO)ccc2N1C(=O)c1ccc2ccccc2n1,1.04
16,CC[C@@H]1C=C(C(=O)O)[C@H](c2ccccc2)N1S(=O)(=O)c1ccc(C)cc1,2.24
17,C=CC[C@@H](OC(=O)Nc1ccc(SC)cc1)c1ccc(O)c(F)c1,0.527
